The source of these data is PubChem BioAssay AID588689 (Southern Research Specialized Biocontainment Screening …, 2011).

Among all 340,000 compounds or so, about 1,000 (0.29%) were called active. No stated cut-off is given here; in the data, inconclusive means inhibition above about 29% without an active follow-up result; inactive means below that. Not all results are given here. Measured potencies and affinities stand elsewhere.

The inhibition is the relative decrease from the control value, in per cent.

The experiment deals with Genome polyprotein (Dengue virus type 2 (strain 16681-PDK53)) (UniProt P29991). Nature of the experiment: flavivirus cap methylation enzyme inhibition – biochemical, confirmation dose response, primary screen (AID 588689). The settings on record: Dengue-2 NS5 methyltransferase capping enzyme assay, at 25 µM, stronger effect = higher value.
[1] abbreviates: measured here: pilot screen replicate inhibition.

As to `CCCOc1ccccc1N/C(=N/c1nc(C)cc(C)n1)NC(=O)Nc1ccc(Cl)cc1`, the inhibition was -4.07% (inactive).

Turning to `Oc1ccc(C[C@H]2CNCCN2CCc2cccc3ccccc23)cc1`, the inhibition was 6.4% (inactive).

Regarding `O=C(NCCCO)c1cc2ccccc2[nH]1`, the inhibition was -9.54% (inactive).

Turning to `O=C1Nc2ccccc2C12NCCc1c2[nH]c2ccccc12` (stereo unspecified), the inhibition was 6.48% (inactive).

Regarding `O=C(O)c1ccccc1-c1ccccc1C(=O)Nc1ccc2c(c1)[nH]c(=O)c1ccccc12`, the inhibition was 9.14% (inactive).

Take `O=C(O)c1ccccc1-c1ccccc1C(=O)Nc1ccc2oc(=O)c3ccccc3c2c1`: the inhibition was 11.5% (inactive).

Take `CCC(NS(=O)(=O)c1ccc(OC)cc1)C(=O)NCCc1ccccc1` (stereo unspecified): the inhibition is -3.31% (inactive).

In the case of `Cc1ccc(OCC(=O)Sc2ccc(C)cc2)cc1`, the inhibition was -33.2% (inactive).

With `CC1(C)[C@@H](O)CC[C@]2(C)[C@H]3C(=O)C=C4[C@@H]5C[C@@](C)(C(=O)O)CC[C@]5(C)CC[C@@]4(C)[C@]3(C)CC[C@@H]12`, the inhibition is -0.73% (inactive).

As for `Cc1sc2ncnc(N3CCC(C(=O)Nc4sc5c(c4C(N)=O)CCC(C)C5)CC3)c2c1C` (stereo unspecified), the inhibition is 0% (inactive).

Turning to `Cc1cccc(CCNC(=O)CCc2nnc(CCc3ccccc3)o2)n1`, the inhibition is -0.91% (inactive).

`CC(NC(=O)c1ccco1)C(=O)NC(C)c1cc(F)c(Cl)cc1Cl` (stereo unspecified): the inhibition is -1.62% (inactive).

For `COc1ccc(CC(=O)Nc2ccc(S(=O)(=O)N3CCOCC3)cc2)cc1`, the inhibition was 0% (inactive).

Regarding `O=C(COC(=O)c1ccc([N+](=O)[O-])o1)NCc1ccc2c(c1)OCO2`, the inhibition was 0% (inactive).

As for `O=C(O)c1cccc(-n2cccc2/C=N/O)c1`, the inhibition was 0% (inactive).

As to `O=C(O)c1cccc(-n2cccc2/C=C\[N+](=O)[O-])c1`, the inhibition was 0.75% (inactive).

For `O=C(N/C(=C\c1cccnc1)C(=O)N1CCC(O)CC1)c1ccccc1`, the inhibition was -1.67% (inactive).

Turning to `CC(=O)Nc1ccc(S(=O)(=O)NCCC(=O)OCC(=O)c2ccc(Br)cc2)cc1`, the inhibition was -10.1% (inactive).

As to `CC(=O)NN1C(=O)/C(=C\c2ccc(Cl)cc2)SC1=S`, the inhibition was 1.78% (inactive).

Take `Cc1ccc(C)n1N1C(=O)/C(=C\c2ccc(Cl)cc2)SC1=S`: the inhibition is 6.92% (inactive).

For `COc1ccc(-c2nc(CS(=O)CC(=O)NCc3ccc(F)cc3)c(C)o2)cc1` (stereo unspecified), the inhibition is -10.5% (inactive).

As to `COc1cc(C(=O)NCCC(c2ccccc2)c2ccccc2)cc(OC)c1OC`, the inhibition was -9.51% (inactive).

For `CC1=NN(c2ccc(Br)cc2)C(=O)/C1=C/c1cccs1`, the inhibition was 22% (inactive).

For the compound `CC1=NN(c2ccccc2)C(=O)/C1=C\c1cc(C)n(-c2ccccc2)c1C`, the inhibition is -4.02% (inactive).

`CC1=NN(c2ccccc2)C(=O)/C1=C/c1ccc[nH]1`: the inhibition is -6.55% (inactive).

Consider `CC1=NN(c2ccccc2)C(=O)/C1=C\c1sccc1C`, for which the inhibition is 3.11% (inactive).

In the case of `CC(=O)c1ccc(OC(=O)c2cccs2)cc1`, the inhibition was -2.4% (inactive).

On to `CC1=NN(c2ccccc2)C(=O)/C1=C/C=C/c1ccccc1`, for which the inhibition was 0.72% (inactive).

On to `CC1=NN(c2ccccc2)C(=O)/C1=C/N(C)C`, for which the inhibition was 2.35% (inactive).

In the case of `CCOc1cc(/C=C2/C(=O)N(c3ccccc3)N=C2C)ccc1OC(=O)c1cccs1`, the inhibition is 8.81% (inactive).

Turning to `COCCN(C(=O)COC(=O)C(c1ccccc1)c1ccccc1)c1c(N)n(Cc2ccccc2)c(=O)[nH]c1=O`, the inhibition is 0% (inactive).

Regarding `CCC(C(=O)OCC(=O)N(C)c1c(N)n(Cc2ccccc2)c(=O)[nH]c1=O)c1ccccc1` (stereo unspecified), the inhibition was -2.91% (inactive).

Take `COc1cccc(N2C(=O)Nc3ccc(Br)cc3C2(O)C(=O)NCCCOC(C)C)c1` (stereo unspecified): the inhibition is -4.76% (inactive).

`Cc1cc(C)c(C)c(S(=O)(=O)NCCN2CCOCC2)c1C`: the inhibition is 6.21% (inactive).

For `COC(=O)c1ccc(CSC2=NC[C@@H]3[C@@H]4C(=O)N(C)C(=O)[C@@H]4[C@](C)(C(=O)OC)N23)cc1`, the inhibition was -0.66% (inactive). Also, the inhibition under setting [1] came to 1.52%.

As for `CCOc1ccc(C(=O)NCC(=O)NCCCSc2ccccc2)cc1OCC`, the inhibition was -5.91% (inactive).

Regarding `CCOC(=O)N1CCN(CC(=O)c2ccc(O)c(C)c2O)CC1`, the inhibition is 0.45% (inactive).

As to `CC1=NN(c2ccccc2)C(=O)/C1=C\N(O)c1ccccc1`, the inhibition is 1.98% (inactive). Moreover, under setting [1], the inhibition was -1.18%.

`CC1=NN(c2ccccc2)C(=O)/C1=C\c1cc(C)n(C)c1C`: the inhibition was 0% (inactive).

In the case of `CC1=NN(c2ccccc2)C(=O)/C1=C\c1ccc(Br)s1`, the inhibition is -0.88% (inactive).

Consider `COc1ccccc1/C=C1/C(=O)N(c2ccc([N+](=O)[O-])cc2)N=C1C`, for which the inhibition is 3.11% (inactive).

With `COc1ccc(/C=C2/C(=O)N(c3ccccc3)N=C2C)cc1Br`, the inhibition was 18.3% (inactive).

With `CC1=NN(c2ccccc2)C(=O)/C1=C\c1cn(-c2ccccc2)nc1C`, the inhibition is 3.59% (inactive).

Take `OCCC1CN(Cc2cc3c(cc2Cl)OCO3)CCN1Cc1ccccc1` (stereo unspecified): the inhibition is 1.46% (inactive).

As to `CCN(CC)S(=O)(=O)c1cc(NC(=O)CSc2nnc(N)s2)ccc1C`, the inhibition is 0.37% (inactive).

As to `COc1ccc(C(=O)NC(=S)Nc2cccnc2)cc1[N+](=O)[O-]`, the inhibition is 6.37% (inactive).

For `CC(C)C(=O)NNS(=O)(=O)c1ccccc1[N+](=O)[O-]`, the inhibition is -1.48% (inactive).

On to `Cc1nn(-c2ccc(F)cc2)c(Cl)c1C(=O)N(C)CC(=O)Nc1cccc(F)c1`, for which the inhibition was -5.05% (inactive).

As for `CCCC(=O)N(c1ccc(C(=O)O)cc1)c1nc(-c2ccccc2)c(C)s1`, the inhibition was -13.9% (inactive).

`Cc1c(Br)c(=O)oc2c(Br)c(O)c(O)cc12`: the inhibition was 6.73% (inactive).

As to `Cc1c(Br)c(=O)oc2c(Br)c(O)ccc12`, the inhibition is -1.45% (inactive).

`CCOC(=O)C(=O)NNc1ccccc1OC`: the inhibition was -3.11% (inactive).

`Cc1ccc(Cc2c(-c3ccc(Cl)cc3)nc3ccc(Cl)cn23)cc1`: the inhibition was 7.95% (inactive).

As for `C#CCOc1c(Cl)cc(/C=C2/C(=O)ON=C2C)cc1OC`, the inhibition is 19.6% (inactive).

Regarding `COc1ccc(/C=C2/C(=O)ON=C2C)cc1Cl`, the inhibition was 5.23% (inactive).

For `CCOc1cc(/C=C2/C(=O)ON=C2C)cc(Br)c1O`, the inhibition is -74.3% (inactive).

Regarding `COc1ccc(/C=C2/C(=O)ON=C2C)cc1Br`, the inhibition is 17.8% (inactive).

Take `C#CCOc1ccc(Cl)cc1/C=C1/C(=O)ON=C1C`: the inhibition was 10.6% (inactive).

On to `S=C(NCCc1c[nH]c2ccccc12)NC1CC1`, for which the inhibition is 2.32% (inactive).

Turning to `N#C/C(=C\c1ccc([N+](=O)[O-])cc1)C(=O)Nc1ccccc1O`, the inhibition was 8.94% (inactive).

Consider `Brc1ccc(-c2nnc3n2CCCCC3)cc1`, for which the inhibition was -4.77% (inactive).

Consider `Cc1ccccc1CSCCNC(=O)COc1ccc(Cl)cc1`, for which the inhibition is -3.24% (inactive).

Consider `Cc1occc1C(=O)NNC(=O)c1ccccc1[N+](=O)[O-]`, for which the inhibition was 1.62% (inactive).

As to `CCC(=O)N1CCc2cc(Br)cc(S(=O)(=O)NCc3ccco3)c21`, the inhibition was 0% (inactive).

With `O=C1OC(c2ccc(Cl)cc2)/C(=C(/O)c2ccccc2)C1=O` (stereo unspecified), the inhibition was 28.1% (inactive).

As to `CC(=O)C1=C(O)C(=O)OC1c1ccc(C)cc1` (stereo unspecified), the inhibition was -9.38% (inactive).

On to `O=C(O)c1ccccc1C(=O)c1ccc(Cl)cc1`, for which the inhibition is 1.15% (inactive).

For the compound `CC(=O)C1=C(O)C(=O)OC1c1ccc(Cl)cc1` (stereo unspecified), the inhibition is -3.11% (inactive).

As for `CC(=O)Nc1ccc(S(=O)(=O)N2CCC(N3CCCCCC3)CC2)cc1`, the inhibition is -3.4% (inactive).

As to `CCOc1ccc(NC(=O)C2=NN(c3ccccc3)C(=O)CC2)cc1S(=O)(=O)N1CCCCC1`, the inhibition was -4.38% (inactive).

Consider `COc1cccc(N2CC(O)Cn3c2nc2c3c(=O)[nH]c(=O)n2C)c1` (stereo unspecified), for which the inhibition is -3.08% (inactive).

Regarding `COc1ccc(NC(=O)c2ccc(S(=O)(=O)N3CC(C)OC(C)C3)cc2)cc1` (stereo unspecified), the inhibition is 3.36% (inactive).

Regarding `CN(CC(=O)Nc1ccc(S(=O)(=O)N(C)C)cc1)Cc1ccc(C(F)(F)F)cc1`, the inhibition is 2.22% (inactive).

Consider `O=[N+]([O-])c1ccccc1N=Nc1ccc(O)cc1`, for which the inhibition is 0% (inactive).

On to `COc1cc(CN(C)Cc2cccc3ccccc23)cc([N+](=O)[O-])c1O`, for which the inhibition is 11.1% (inactive). For the same compound, the inhibition under setting [1] stood at 0.595%.

Turning to `O=C(c1cc(O)c(O)c([N+](=O)[O-])c1)c1ccccc1F`, the inhibition was -7.33% (inactive).

In the case of `Nc1ccc(N=Nc2ccccc2)cc1[N+](=O)[O-]`, the inhibition was -3.11% (inactive).

As to `O=[N+]([O-])c1cccc(C=Nc2cccc3ccccc23)c1O`, the inhibition was 14.3% (inactive).

As for `Nc1ccc(-c2ccc(N)c([N+](=O)[O-])c2)cc1[N+](=O)[O-]`, the inhibition is -9.54% (inactive).

Regarding `Cc1cc(Nc2ccccc2C(=O)O)n2ncnc2n1`, the inhibition is 6.29% (inactive).

As to `Cn1c(N)c(S(=O)(=O)N2CCN(c3ccccc3F)CC2)c(=O)n(C)c1=O`, the inhibition is -7.15% (inactive).

Consider `CC(C)CC(=O)Nc1ccc(C(=O)COC(=O)C2CCC2)cc1`, for which the inhibition was -0.65% (inactive).

As to `O=C1C2C3C=CC(C4CC34)C2C(=O)N1Cc1ccco1` (stereo unspecified), the inhibition is -2.18% (inactive).

Consider `CSCCC(NS(=O)(=O)c1ccc(F)cc1)C(=O)NCc1ccc(S(N)(=O)=O)cc1` (stereo unspecified), for which the inhibition was 3.04% (inactive).

Consider `C=CCn1c(SCC(=O)NC2CCCC2)nnc1-c1ccncc1`, for which the inhibition is -3.89% (inactive).

Take `Cc1ccc(S(=O)(=O)Nc2ccc3ncccc3c2[N+](=O)[O-])cc1`: the inhibition was -1.93% (inactive).

On to `Cc1ccccc1NC1=C/C(=N\S(=O)(=O)c2cccs2)c2ccccc2C1=O`, for which the inhibition is 63.2% (inactive).

Regarding `Cc1ccc(S(=O)(=O)Nc2ccc3cc([N+](=O)[O-])ccc3c2[N+](=O)[O-])cc1`, the inhibition was -2.33% (inactive).

Turning to `CCc1ccc(S(=O)(=O)/N=C2\C=C(Nc3ccc(O)cc3)C(=O)c3ccccc32)cc1`, the inhibition is 8.96% (inactive).

With `Cc1ccc(NC2=C/C(=N/S(=O)(=O)c3cccs3)c3ccccc3C2=O)cc1`, the inhibition was 1.1% (inactive).

As to `Cc1cc(C)c(S(=O)(=O)/N=C2\C=C(NS(=O)(=O)c3ccccc3)C(=O)c3ccccc32)c(C)c1`, the inhibition is 25.3% (inactive).

As for `CCc1ccc(S(=O)(=O)Nc2ccccn2)cc1`, the inhibition is -5.27% (inactive). Also, the inhibition under setting [1] was -6.09%.
